{"source": "the supplement of paper PMC10849652", "note": "The full data set covers some 7,900 targets. This sample favours those with a hit. About 0.6% of all pairs of compound and target were hits. Unmarked numbers belong to inactive results."}
{"compound": "CN1CC[C@H](c2c(O)cc(O)c3c(=O)cc(-c4ccccc4Cl)oc23)[C@H](O)C1 [alvocidib]", "experiment": "log2 fold change, soluble protein after heating vs DMSO (PISA); higher = thermal stabilisation; K562 cells, 10 uM, 30 min; active = over 0.2 and 3.5 SD of the protein, either way, in both replicates (recomputed)", "outline": "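K562 cells at 2×10^6 cells/mL were treated with 10 μM compound for 30 min. Aliquots were heated for 3 min across 48°C-58°C, pooled, and extracted in PBS with 0.5% NP-40 at 4°C; soluble protein was the supernatant after 21,000xg for 90 min. Soluble protein was quantified by TMTpro 16plex LC-MS/MS with channel sums equalised, and reported as log2 fold change in thermal stability against DMSO controls, with values from duplicates.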"}
{"target": "CTNNB1 (UniProt P35222)", "sequence (P35222 whole entry, looked up)": "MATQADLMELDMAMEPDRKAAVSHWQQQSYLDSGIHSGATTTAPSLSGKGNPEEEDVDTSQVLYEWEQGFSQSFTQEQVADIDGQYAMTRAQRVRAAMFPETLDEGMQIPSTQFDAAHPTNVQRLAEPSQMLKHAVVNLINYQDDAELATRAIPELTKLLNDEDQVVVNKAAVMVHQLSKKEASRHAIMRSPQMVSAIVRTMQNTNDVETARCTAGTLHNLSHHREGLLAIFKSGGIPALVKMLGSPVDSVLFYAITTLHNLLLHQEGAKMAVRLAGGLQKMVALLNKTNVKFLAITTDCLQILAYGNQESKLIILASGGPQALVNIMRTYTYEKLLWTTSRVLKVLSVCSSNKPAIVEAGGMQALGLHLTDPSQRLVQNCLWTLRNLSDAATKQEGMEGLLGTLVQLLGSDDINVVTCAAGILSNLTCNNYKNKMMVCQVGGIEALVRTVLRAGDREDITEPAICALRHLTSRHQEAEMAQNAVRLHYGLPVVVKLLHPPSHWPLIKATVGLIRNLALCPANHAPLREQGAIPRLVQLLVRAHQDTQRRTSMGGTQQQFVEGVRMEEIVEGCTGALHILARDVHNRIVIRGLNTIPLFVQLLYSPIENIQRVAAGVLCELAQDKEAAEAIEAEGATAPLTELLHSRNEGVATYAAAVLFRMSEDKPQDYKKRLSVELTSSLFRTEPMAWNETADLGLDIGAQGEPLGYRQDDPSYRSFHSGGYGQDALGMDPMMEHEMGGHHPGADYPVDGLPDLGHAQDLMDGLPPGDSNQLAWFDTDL", "log2 fold change": 0.037}
{"target": "DENND10 (UniProt Q8TCE6)", "sequence (Q8TCE6 whole entry, looked up)": "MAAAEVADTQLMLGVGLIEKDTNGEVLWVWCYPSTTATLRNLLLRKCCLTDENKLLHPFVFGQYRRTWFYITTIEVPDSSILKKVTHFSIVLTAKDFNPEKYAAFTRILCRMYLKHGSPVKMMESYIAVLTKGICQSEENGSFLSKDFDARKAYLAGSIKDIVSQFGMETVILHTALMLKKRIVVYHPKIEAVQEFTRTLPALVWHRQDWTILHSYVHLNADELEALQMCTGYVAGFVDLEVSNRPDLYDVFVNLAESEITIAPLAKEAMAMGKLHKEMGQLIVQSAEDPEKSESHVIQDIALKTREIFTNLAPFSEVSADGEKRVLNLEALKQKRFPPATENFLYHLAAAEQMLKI", "log2 fold change": 0}
{"target": "EXOSC10 (UniProt Q01780)", "log2 fold change": 0.092}
{"target": "EXOC4 (UniProt Q96A65)", "sequence (Q96A65 whole entry, looked up)": "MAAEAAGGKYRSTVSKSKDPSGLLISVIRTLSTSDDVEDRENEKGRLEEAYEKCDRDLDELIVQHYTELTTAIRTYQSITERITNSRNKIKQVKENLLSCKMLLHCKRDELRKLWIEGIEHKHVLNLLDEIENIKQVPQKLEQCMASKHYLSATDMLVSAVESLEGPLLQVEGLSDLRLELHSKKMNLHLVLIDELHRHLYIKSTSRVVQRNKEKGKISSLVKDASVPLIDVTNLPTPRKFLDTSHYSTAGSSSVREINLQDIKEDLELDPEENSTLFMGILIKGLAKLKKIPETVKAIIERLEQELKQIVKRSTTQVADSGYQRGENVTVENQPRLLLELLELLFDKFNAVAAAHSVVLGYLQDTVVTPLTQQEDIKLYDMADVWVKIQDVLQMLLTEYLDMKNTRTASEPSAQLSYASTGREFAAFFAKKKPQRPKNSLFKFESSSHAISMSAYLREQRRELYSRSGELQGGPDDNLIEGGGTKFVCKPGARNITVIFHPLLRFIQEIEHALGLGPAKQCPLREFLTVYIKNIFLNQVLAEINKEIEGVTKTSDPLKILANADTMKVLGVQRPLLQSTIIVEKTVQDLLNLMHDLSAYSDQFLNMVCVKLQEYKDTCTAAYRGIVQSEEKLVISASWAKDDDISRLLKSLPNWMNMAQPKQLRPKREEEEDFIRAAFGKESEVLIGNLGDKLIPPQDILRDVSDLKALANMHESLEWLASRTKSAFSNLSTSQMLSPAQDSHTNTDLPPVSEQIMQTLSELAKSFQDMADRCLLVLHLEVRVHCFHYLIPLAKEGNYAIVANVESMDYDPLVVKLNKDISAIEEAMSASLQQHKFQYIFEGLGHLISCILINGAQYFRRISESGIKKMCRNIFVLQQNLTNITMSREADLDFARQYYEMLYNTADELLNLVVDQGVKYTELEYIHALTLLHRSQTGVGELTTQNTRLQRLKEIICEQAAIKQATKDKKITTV", "log2 fold change": -0.131}
{"target": "DEGS1 (UniProt O15121)", "sequence (O15121 whole entry, looked up)": "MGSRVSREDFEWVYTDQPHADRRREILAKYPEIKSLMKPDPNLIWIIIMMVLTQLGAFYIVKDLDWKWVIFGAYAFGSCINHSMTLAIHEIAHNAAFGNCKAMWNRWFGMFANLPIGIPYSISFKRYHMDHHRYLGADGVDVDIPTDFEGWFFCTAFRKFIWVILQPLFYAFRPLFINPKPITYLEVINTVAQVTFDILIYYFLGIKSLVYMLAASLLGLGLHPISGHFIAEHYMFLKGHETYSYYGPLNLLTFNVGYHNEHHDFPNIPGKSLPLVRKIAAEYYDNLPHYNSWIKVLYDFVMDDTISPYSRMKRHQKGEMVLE", "log2 fold change": 0.036}
{"target": "DDX27 (UniProt Q96GQ7)", "log2 fold change": 0.209}
{"target": "EDC4 (UniProt Q6P2E9)", "sequence (Q6P2E9 whole entry, looked up)": "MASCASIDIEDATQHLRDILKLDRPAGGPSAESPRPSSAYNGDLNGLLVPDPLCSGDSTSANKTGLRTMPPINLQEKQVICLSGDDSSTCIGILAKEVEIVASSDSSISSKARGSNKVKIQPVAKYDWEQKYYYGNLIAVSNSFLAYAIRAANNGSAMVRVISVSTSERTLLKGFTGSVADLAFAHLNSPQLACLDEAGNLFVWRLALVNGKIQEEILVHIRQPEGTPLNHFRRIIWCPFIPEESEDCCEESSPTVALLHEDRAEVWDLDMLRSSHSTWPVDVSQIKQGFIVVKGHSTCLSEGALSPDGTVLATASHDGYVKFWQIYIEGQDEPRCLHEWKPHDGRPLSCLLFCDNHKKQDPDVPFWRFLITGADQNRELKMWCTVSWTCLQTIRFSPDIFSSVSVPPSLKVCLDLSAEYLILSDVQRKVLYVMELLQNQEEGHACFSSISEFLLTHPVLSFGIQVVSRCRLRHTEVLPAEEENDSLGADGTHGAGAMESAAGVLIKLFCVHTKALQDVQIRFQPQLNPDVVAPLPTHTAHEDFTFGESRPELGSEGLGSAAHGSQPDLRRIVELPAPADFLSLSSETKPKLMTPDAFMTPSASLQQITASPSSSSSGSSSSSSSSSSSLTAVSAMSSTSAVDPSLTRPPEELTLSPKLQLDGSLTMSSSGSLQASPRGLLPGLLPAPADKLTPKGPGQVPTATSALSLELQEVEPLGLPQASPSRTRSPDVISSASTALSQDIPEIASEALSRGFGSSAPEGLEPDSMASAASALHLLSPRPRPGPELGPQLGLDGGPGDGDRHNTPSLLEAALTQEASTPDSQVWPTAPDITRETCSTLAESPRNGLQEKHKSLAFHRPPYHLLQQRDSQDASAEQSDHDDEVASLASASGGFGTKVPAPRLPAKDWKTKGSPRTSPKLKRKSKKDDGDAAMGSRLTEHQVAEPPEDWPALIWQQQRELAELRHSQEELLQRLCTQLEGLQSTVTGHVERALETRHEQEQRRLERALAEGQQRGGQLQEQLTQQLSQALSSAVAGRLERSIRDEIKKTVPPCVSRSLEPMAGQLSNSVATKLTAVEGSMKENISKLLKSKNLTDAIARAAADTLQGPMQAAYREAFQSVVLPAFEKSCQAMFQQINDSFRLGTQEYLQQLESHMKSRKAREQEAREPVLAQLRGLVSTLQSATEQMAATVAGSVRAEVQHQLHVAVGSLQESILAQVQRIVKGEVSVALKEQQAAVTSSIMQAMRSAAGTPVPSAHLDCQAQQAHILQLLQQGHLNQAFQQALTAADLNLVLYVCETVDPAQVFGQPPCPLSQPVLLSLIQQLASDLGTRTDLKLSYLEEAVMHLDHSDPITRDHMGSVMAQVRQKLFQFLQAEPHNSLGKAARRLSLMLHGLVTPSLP", "log2 fold change": -0.167}
{"target": "CTSV (UniProt O60911)", "log2 fold change": 0.012}
{"target": "CYB561A3 isoform 2 (UniProt Q8NBI2)", "sequence (Q8NBI2 whole entry, looked up)": "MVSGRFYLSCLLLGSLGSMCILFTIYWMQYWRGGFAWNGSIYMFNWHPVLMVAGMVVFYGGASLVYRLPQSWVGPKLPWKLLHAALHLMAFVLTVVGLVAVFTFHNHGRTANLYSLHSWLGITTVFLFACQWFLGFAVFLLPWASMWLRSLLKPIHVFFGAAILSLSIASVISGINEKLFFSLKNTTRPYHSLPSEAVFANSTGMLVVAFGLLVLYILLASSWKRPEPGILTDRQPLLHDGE", "log2 fold change": -0.043}
{"target": "DCP2 (UniProt Q8IU60)", "log2 fold change": -0.047}
{"target": "ERLIN2 (UniProt O94905)", "log2 fold change": 0.034}
{"target": "DPYSL2 (UniProt Q16555)", "log2 fold change": -0.089}
{"target": "ELAC1 (UniProt Q9H777)", "sequence (Q9H777 whole entry, looked up)": "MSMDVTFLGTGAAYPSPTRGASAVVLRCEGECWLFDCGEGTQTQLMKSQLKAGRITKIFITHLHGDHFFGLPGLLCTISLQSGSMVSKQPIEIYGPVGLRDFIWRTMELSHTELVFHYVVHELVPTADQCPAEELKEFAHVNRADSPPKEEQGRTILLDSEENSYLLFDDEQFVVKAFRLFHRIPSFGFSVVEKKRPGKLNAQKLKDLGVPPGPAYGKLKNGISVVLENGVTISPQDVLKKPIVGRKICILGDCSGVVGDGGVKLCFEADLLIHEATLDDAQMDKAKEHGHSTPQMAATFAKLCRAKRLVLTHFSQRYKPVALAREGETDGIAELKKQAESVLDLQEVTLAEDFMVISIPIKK", "log2 fold change": 0.051}
{"target": "FAM50A (UniProt Q14320)", "log2 fold change": -0.064}
{"target": "FAM118A (UniProt Q9NWS6)", "sequence (Q9NWS6 whole entry, looked up)": "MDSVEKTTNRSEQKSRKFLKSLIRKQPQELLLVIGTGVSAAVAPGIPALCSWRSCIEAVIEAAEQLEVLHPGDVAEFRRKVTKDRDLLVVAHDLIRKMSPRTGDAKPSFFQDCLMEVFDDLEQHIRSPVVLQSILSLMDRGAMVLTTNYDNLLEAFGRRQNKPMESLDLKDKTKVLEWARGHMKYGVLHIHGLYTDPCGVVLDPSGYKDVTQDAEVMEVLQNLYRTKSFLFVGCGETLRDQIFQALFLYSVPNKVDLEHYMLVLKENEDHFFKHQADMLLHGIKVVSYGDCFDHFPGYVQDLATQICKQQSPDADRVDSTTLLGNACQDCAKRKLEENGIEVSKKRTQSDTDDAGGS", "log2 fold change": -0.168}
{"target": "DIP2A (UniProt Q14689)", "log2 fold change": -0.095}
{"target": "DNAJC24 (UniProt Q6P3W2)", "sequence (Q6P3W2 whole entry, looked up)": "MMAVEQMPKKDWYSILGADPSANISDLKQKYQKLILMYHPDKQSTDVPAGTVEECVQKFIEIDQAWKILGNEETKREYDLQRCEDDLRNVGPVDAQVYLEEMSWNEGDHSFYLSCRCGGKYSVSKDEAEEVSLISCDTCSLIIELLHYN", "log2 fold change": -0.038}
{"target": "EZH2 isoform 2 (UniProt Q15910)", "log2 fold change": -0.18}
{"target": "DHRS13 (UniProt Q6UX07)", "log2 fold change": -0.139}
{"target": "FAM193B (UniProt Q96PV7)", "log2 fold change": -0.32}
{"target": "ECPAS (UniProt Q5VYK3)", "log2 fold change": -0.033}
{"target": "DMAC1 (UniProt Q96GE9)", "log2 fold change": -0.003}
{"target": "ELF1 (UniProt P32519)", "log2 fold change": -0.101}
